HCMV antiviral: human cytomegalovirus inhibition. HFF cells, HCMV-luciferase reporter, 72 h; active compounds read low. activity change, negative = inhibition, % at 57.5 µM. 410,000 compounds, 4.5% hits. AID 1259415; in the data active = activity change below about -60%; inconclusive = no clear call, values can overlap the other calls; inactive = above about -39%
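HFF cells seeded 16 h at 37C, treated with compounds, infected with luciferase-reporter HCMV at MOI 1 PFU/cell; luciferase read at 72 h post infection, normalized to buffer-only and Salinomycin controls.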
Vaccinia Venus: vaccinia inhibition (Venus reporter) | Vaccinia virus Venus reporter expression, fluorescence | 330,000 compounds, 0.46% hits | AID 720580 | Potency, µM (top dose mostly 36.5 µM), actives largely listed as inhibitors; calls by dose curve; tested in A549 cells; note: nearly all actives have a fitted effect of over 30% in size
VACV mCherry inh: vaccinia inhibition (mCherry reporter); Potency, µM (doses to about 36.5 µM), most hits filed as inhibitors; AID 720579; 310,000 compounds, 0.63% hits; Vaccinia virus mCherry reporter infection, fluorescence; calls by dose curve; tested in A549 cells; note: nearly all actives have a fitted effect of over 35% in size
FMDV inh: foot and mouth disease virus antiviral activity. FMDV antiviral cell-based qHTS. Potency, µM (titrated, usually from 57.9 µM), actives largely listed as inhibitors. 410,000 compounds, 1.2% hits. AID 1159524; calls by dose curve; tested in HEK293T cells; note: read-out not given here; nearly all actives have a fitted effect of over 45% in size
FBPA Giardia inh: blocks Giardia fructose-bisphosphate aldolase activity; A8B2U2; purified Giardia FBPA; Potency, µM (titrated, usually from 59.6 µM), most hits filed as inhibitors; 290,000 compounds, 0.71% hits; note: nearly all actives have a fitted effect of over 55% in size
Target sequence (A8B2U2 whole entry, looked up): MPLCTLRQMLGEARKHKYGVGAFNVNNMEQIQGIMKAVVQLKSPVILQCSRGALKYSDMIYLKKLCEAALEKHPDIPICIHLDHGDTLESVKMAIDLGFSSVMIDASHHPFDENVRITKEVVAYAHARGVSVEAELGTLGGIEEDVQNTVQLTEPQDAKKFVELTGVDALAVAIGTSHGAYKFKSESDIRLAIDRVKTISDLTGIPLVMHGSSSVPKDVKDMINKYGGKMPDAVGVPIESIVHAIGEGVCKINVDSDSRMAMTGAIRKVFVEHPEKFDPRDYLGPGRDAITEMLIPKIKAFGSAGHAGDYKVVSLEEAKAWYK
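Giardia FBPA (40 nM reagent) was preincubated 10 min at RT with compound (up to 57.5 uM final), then substrate plus GAPDH/TPI/NAD/arsenate coupling system with diaphorase/resazurin was added; resorufin fluorescence (525/598 nm) was read after 20 min.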
HCV inhibitor: HCV inhibition; 340,000 compounds, 3.4% hits; AID 651820; Potency, µM (highest dose often 41.8 µM), usual class: inhibitors; Huh7.5.1 HCVcc-Cre infection, luciferase reporter, 44 h
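Infectious HCVcc-Cre (~0.5 moi) was added to cells just after compound, with cells seeded 4 h earlier at 1,000 per well. Luciferase activity after 44 h culture reported infection; substrate was incubated 15 min at room temperature before reading.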
Each line names hits and unclear results; the compound was inactive in the other large screens; ! = repeats disagree. A selection: hits, their analogues and other compounds. The true share with any hit is near 7.5%. Unless noted, calls come from the whole dose curve; as a rule, active = well fitted curve in the direction sought with a large enough effect; inconclusive = small, poorly fitted or top-dose-only effect, or another doubt; inactive = no such curve, though single readings can be large; an effect the other way counts as inactive or inconclusive.

COc1ccc(S[C@]2(C(=O)N3CCCC3)CC(=O)N(c3ccc(C#N)cc3)[C@@H]2c2ccc(OC)cc2)cc1	none (no result: Vaccinia Venus, VACV mCherry inh, FMDV inh, FBPA Giardia inh, HCV inhibitor)
N#C/C(N=Nc1ccccc1O)=N\Nc1ccccc1O	HCMV antiviral -99, Vaccinia Venus inconclusive, VACV mCherry inh inconclusive, FMDV inh inconclusive, HCV inhibitor 11µM (no result: FBPA Giardia inh)
COc1ccccc1NC(=S)NC(=O)c1ccc(-c2ccc(Cl)cc2)o1	HCMV antiviral -63, VACV mCherry inh inconclusive, HCV inhibitor inconclusive (no result: FMDV inh)
C(=Cc1c[nH]c2ccccc12)c1ccc2ccccc2n1	HCMV antiviral -92, VACV mCherry inh 0.71µM, FMDV inh inconclusive, HCV inhibitor 5.6µM (no result: FBPA Giardia inh)
CC1CCC(NC(=O)CCS(=O)(=O)c2ccc3c(c2)oc(=O)n3C)CC1 (stereo not given)	none (no result: FBPA Giardia inh)
O=C1Nc2ccccc2C1Cc1ccc(Br)cc1 (stereo not given)	none (no result: FBPA Giardia inh, HCV inhibitor)
O=C(Nc1ccc(Br)c2ccccc12)c1ccc2ccccc2c1O	HCMV antiviral -100, Vaccinia Venus inconclusive, VACV mCherry inh inconclusive, FMDV inh inconclusive, HCV inhibitor inconclusive
O=C(c1ccc2c(c1)N(Cc1ccc(Cl)cc1)C(=O)c1ccccc1S2(=O)=O)N1CCCCCC1	HCMV antiviral inconclusive (no result: FBPA Giardia inh, HCV inhibitor)
O=C1CCC2c3[nH]c4ccccc4c3CCN12 (stereo not given)	none (no result: FBPA Giardia inh, HCV inhibitor)
c1ccc(N2CCN(c3nc(-c4ccccn4)nc4ccccc34)CC2)cc1	HCMV antiviral -99, Vaccinia Venus inconclusive, VACV mCherry inh inconclusive, FMDV inh inconclusive, HCV inhibitor 3.2µM
CC(=O)N1CCCc2cc(S(=O)(=O)N3CCCC(C(=O)N4CCN(c5ccccc5)CC4)C3)ccc21 (stereo not given)	HCMV antiviral active!, Vaccinia Venus inconclusive, VACV mCherry inh inconclusive, FMDV inh 18µM, HCV inhibitor 11µM
COc1ccc(CNC(=O)CN(Cc2ccccc2)S(=O)(=O)c2ccc(Cl)cc2)cc1	FMDV inh inconclusive, HCV inhibitor 10µM (no result: Vaccinia Venus, VACV mCherry inh)
COC(=O)CC1C2(C)CC34OC5(C)O[C@@]6(C7/C(=C(/OC)C(C)C)C(=O)OC(c8ccoc8)[C@@]7(C)C(OC(=O)C(C)C)C(OC)[C@]6(O5)[C@@]13C)C(OC)[C@]4(OC)C2OC(C)=O (stereo not given in full)	FMDV inh inconclusive (no result: HCMV antiviral, HCV inhibitor)
Cc1ccc(Cl)cc1N1CCN(CCCNC(=O)c2nnc(Cc3cccc(Cl)c3)o2)CC1	HCMV antiviral -101.8, FMDV inh inconclusive (no result: FBPA Giardia inh, HCV inhibitor)
Cc1cc(-c2ccc(C)c(S(=O)(=O)NCc3cccs3)c2)on1	none (no result: FBPA Giardia inh, HCV inhibitor)
Cc1ccc(Cn2c(SC(C)C(N)=O)nc3ccccc3c2=O)cc1 (stereo not given)	none
Cc1cc(C)n(-c2nc(NCCN(C)C)c3c4c(sc3n2)CCCC4)n1	HCMV antiviral -82, VACV mCherry inh inconclusive, FMDV inh inconclusive, HCV inhibitor inconclusive
CCCc1cc(NCc2ccccn2)n2c(nc3ccccc32)c1C#N	HCV inhibitor 13µM
CCN1C(N(C)CCc2cccs2)=N[C@@H](c2ccccc2)C(C(=O)OC)=C1C	none
Cc1cccc(NC(=S)N2CCN(S(=O)(=O)c3cccc(F)c3)CC2)c1	HCV inhibitor 6.31µM
O=C(CSCc1ccc(Cl)cc1)Nc1ccc(-c2nnc(-c3ccccc3)o2)cc1	HCV inhibitor 7.1µM
CN(Cc1ccco1)c1ncncc1-c1cccc(C#N)c1	none (no result: HCMV antiviral, Vaccinia Venus, VACV mCherry inh, HCV inhibitor)
Cc1nc(SCc2nc3ccc(Br)cc3[nH]2)c2oc3ccccc3c2n1	none (no result: Vaccinia Venus, VACV mCherry inh, FBPA Giardia inh, HCV inhibitor)
COC(=O)[C@]12CCCCC=C1N(CCC1=CCCCC1)C(=O)[C@H](CC(=O)N1CCN(C(=O)c3ccco3)CC1)C2	none (no result: FBPA Giardia inh, HCV inhibitor)
O=C(OCCOc1ccc(Cl)cc1)c1cc(S(=O)(=O)N2CCCCC2)ccc1N1CCOCC1	HCMV antiviral inconclusive, FMDV inh inconclusive, HCV inhibitor 3.5µM (no result: Vaccinia Venus, VACV mCherry inh, FBPA Giardia inh)
COc1ccccc1N1CCN(S(=O)(=O)c2ccc(-c3ccc(=O)[nH]n3)o2)CC1	none (no result: Vaccinia Venus, VACV mCherry inh)
Cc1cc(C)c(S(=O)(=O)N2CCN(C(=O)c3c(C)nn(-c4ccccc4)c3Cl)CC2)c(C)c1	HCMV antiviral -72, Vaccinia Venus inconclusive, FMDV inh 25µM, HCV inhibitor inconclusive (no result: FBPA Giardia inh)
CC(C)c1nc2oc3c(NCC4CCCO4)ncnc3c2c2c1CCC2 (stereo not given)	FMDV inh inconclusive, HCV inhibitor 11µM
Oc1ccc2ccccc2c1N=Nc1ccccn1	HCMV antiviral -98, FMDV inh inconclusive, HCV inhibitor 8.9µM (no result: VACV mCherry inh)
COC(=O)C[C@@H]1C[C@@H]2c3cc(NS(=O)(=O)c4ccc(F)cc4)ccc3O[C@@H]2[C@@H](CO)O1	none (no result: FBPA Giardia inh, HCV inhibitor)
CC1CCCC(C)N1/N=C/c1ccc(Cl)cc1 (stereo not given)	HCV inhibitor 11µM
COc1cc(OC)c2c(-c3cccc(-c4ccc(N(C)C)cc4)c3)cc(=O)oc2c1	HCMV antiviral -73, Vaccinia Venus inconclusive, VACV mCherry inh inconclusive, HCV inhibitor inconclusive
O=C(O)C1CCN(Cc2ccccn2)CC1	none
Cc1cccc(C)c1NC(=O)CSc1nnc(C)n1CC1CCCO1 (stereo not given)	none
Cc1[nH]c2ccccc2c1/C=N/Nc1ccccn1	none (no result: Vaccinia Venus, VACV mCherry inh, FMDV inh, HCV inhibitor)
COc1ccc(S(=O)(=O)N2CCN(C3CC4CCC3C4)CC2)cc1 (stereo not given)	none
N#C/C(=C(/O)COC(=O)CSc1ccc2ccccc2c1)c1nc2ccccc2[nH]1	HCMV antiviral -101.5
CCOC(=O)c1c(NC(=O)CS(=O)(=O)c2cn(CC)c3ccccc23)sc2c1CCCCC2	HCMV antiviral -71, HCV inhibitor inconclusive
O=C(NC1CCCCC1)Sc1ccc(Cl)cc1	FMDV inh 32µM
Cc1cc(C)n(-c2nc3sc4c(c3c(=O)[nH]2)CCCC4)n1	none (no result: HCMV antiviral, Vaccinia Venus, VACV mCherry inh, FMDV inh, HCV inhibitor)
COc1ccc2c(c1)OC[C@H]1[C@H]2N2C(=O)CN(Cc3ccc(C)cc3)C(=O)[C@@]2(C)[C@H]1c1ccccc1	HCV inhibitor 11µM (no result: FBPA Giardia inh)
